Screening results from PubChem.
In the library only some 3.4% were active in any assay of this set; here they are far more common.
esBAF inh: inhibitors of esBAF chromatin remodeling in mouse ES cells; Bmi1-luciferase knock-in reporter, 24 h; 100% = twice the neutral-well signal; reporter increase, % at 12.5 µM; 2% of 350,000 active; AID 602393; in the data active = activation above about 40%; inconclusive = no clear call, values can overlap the other calls;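 note: 0% = median of the plate's neutral control wells and 100% = double that signal; a rise in the Bmi1 reporter signal indicates esBAF inhibition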
miR122 inh: inhibitors of miR-122 in Huh7 cells | AID 602342 | 0.3% of 340,000 active | Huh7 miR-122 Renilla luciferase sensor, 48 h; neutral wells = 0, positive control = 100 | activation (reporter increase), % at 12.5 µM;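 active = mean replicate activation score at least 90 and every replicate individually at or above 90; inconclusive = only one of the two criteria met; inactive = neither criterion met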;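 note: higher luciferase means less miR-122 activity so hits act as miR-122 inhibitors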
Wnt bcat act: activators of Wnt/beta-catenin signaling; Wnt/beta-catenin reporter cell assay, activator, plate reader; activation, % at 9.35 µM; 1.2% of 300,000 active; in the data active = activation above about 30%, passing the limit was not always enough; inconclusive = no clear call, values can overlap the other calls;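 note: 0% = neutral control wells and 100% = positive control wells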
HIV Env fusion: HIV envelope-mediated fusion inhibition; HeLa-JRFL Env/CEM21 cell fusion, luciferase; inhibition, % at 12.3 µM; 1.1% of 360,000 active;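 active = mean replicate inhibition score of at least 50 and every replicate individually at or above 50; inconclusive = only one of the two criteria met; inactive = mean below 50 and not all replicates reaching 50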;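 note: 0% = plate neutral controls and 100% = maraviroc near 300 nM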
MITF TRPM1 HTS: increases MITF-driven TRPM1 promoter luciferase signal. SK-MEL-5 TRPM1-promoter luciferase, 24 h; % of positive control, neutral wells = 0. activation, % at 12.5 µM. 0.75% of 300,000 active. AID 588334;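 active = mean activation of at least 80% with every replicate also reaching 80%; inconclusive = mean reaches 80% but some replicate falls short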;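 note: 0% = neutral control wells and 100% = parthenolide positive control wells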
Numbers without * were called inactive; ? = inconclusive; . = not tested or not shown; [ ] = remark or other dose.

SMILES	esBAF inh	miR122 inh	Wnt bcat act	HIV Env fusion	MITF TRPM1 HTS
C[C@H](CO)N1C[C@H](C)[C@H](CN(C)S(=O)(=O)c2ccc(C#N)cc2)Oc2ncc(/C=C/c3ccccc3)cc2C1=O	-1	-12[16.7 µM]	.	74*[16.7 µM]	.
S=C(c1ccc(-c2ccc(Cl)cc2Cl)o1)N1CCCCC1	53*	3	27	-333	60
COc1cc(CNc2ccc3[nH]c(=O)[nH]c3c2)ccc1OCc1ccc(Cl)cc1	55*	.	11	-12	.
COC(=O)c1ccc(NC(=O)Nc2ccc(OC)cc2)cc1	12	-2	1	-13	33
CO[C@@H]1CN(C)C(=O)c2cc(NC(C)=O)ccc2OC[C@@H](C)N(C(=O)C2CCC2)C[C@@H]1C	0	1[16.7 µM]	.	.	.
O=C(O)CC(=O)Nc1ccccc1	1	-4	.	.	-7
CCOC(=O)C1(Cc2cccc(OC)c2)CCCN(S(=O)(=O)N(C)C)C1 (configuration not stated)	-4	4	-1	7	-9
O=C(c1cc(COc2cccc(C(F)(F)F)c2)on1)N1C[C@H]2CC[C@H]1C2	58*	10	13	.	65
CC1CCC(C(C)C)C(OC(=O)C[n+]2cc(-c3ccc(Cl)cc3)n3c2CCCCC3)C1 (configuration not stated)	.	-1	.	60*	-86
O=C(CSc1nnc(-c2ccco2)n1Cc1ccccc1)OC1CCCCC1	68*	6	.	-13	.
O=C(C[C@H]1CC[C@@H]2[C@H](COC[C@@H](O)CN2Cc2nccs2)O1)NCc1ccc(F)cc1	1	-2[16.7 µM]	.	5[16.7 µM]	.
COc1cc2oc3ccccc3c2cc1N(CC(=O)N(C)C)S(=O)(=O)c1ccc(C)cc1	-4	-5	.	.	4
CCN1CCN(C(=O)c2ccc(-c3nc4ccccc4s3)s2)CC1	36	-2	49*	-26	31
CCCCCCCCN1C(=O)[C@H](CC(=O)NCCCOC)C[C@@]2(C(=O)OCC)CCCC=C12	.	.	1	39	.
Cc1ccc(/C=C/c2nc3ccccc3[nH]2)o1	.	.	38*	-159	21
O=C(/C=C/c1ccc(Cl)cc1)NC(=S)Nc1ccc(C(=O)O)cc1	1	-11	-2	-4	13
O=C(Nc1ccc2oc(-c3ccccc3F)nc2c1)c1ccccc1F	85*	-6	15	-100	60
CN(C)c1ccc(C2NC(=O)c3ccccc3N2)cc1 (configuration not stated)	-24	1	31*	-37	77
Cc1c(C(=O)Nc2nc3ccccc3[nH]2)oc2c(Cl)cccc12	49*	7	-3	-19	5
O=C(OCC(=O)c1c[nH]c2ccccc12)c1cccc([N+](=O)[O-])c1	-8	3	4	-16	17
CCOc1ccc(Cl)cc1S(=O)(=O)n1cnc2cc(C)c(C)cc21	-4	183*	-7	5	.
Cc1cc(C(=O)Nc2cnc3ccccc3c2)ccc1[N+](=O)[O-]	.	.	22	-24	3
CCc1nc2ccccc2c(C(=O)OCC(=O)N2CC(C)OC(C)C2)c1C (configuration not stated)	10	-1	-1	64*	-4
O=C(C[C@H]1C[C@@H]2c3cc(NC(=O)C4CCOCC4)ccc3O[C@@H]2[C@H](CO)O1)NCC(F)(F)F	-3	5[16.7 µM]	.	-2[16.7 µM]	.
Cn1c2ccccc2c(=O)c2cc(C#CC3(O)CCCCC3)ccc21	-63	-10	-11	-65	-25
SMILES	esBAF inh	miR122 inh	Wnt bcat act	HIV Env fusion	MITF TRPM1 HTS
CCOc1ccc(OCc2ccc(C(=O)N(CC)CC)cc2)cc1	78*	-17	0	18	8
CSc1ccc(/C=N/n2c(C)cc(C)cc2=O)cc1	12	-11	-5	-198	87*
CCOC(=O)C1(Cc2cccc(OC)c2)CCCN(C(=O)c2ccccc2C)C1 (configuration not stated)	.	2	35*	-29	72
O=C(N[C@H]1CC[C@H](CCNC(=O)C2CCCCC2)O[C@H]1CO)c1ccncc1	-6	.	.	7[16.7 µM]	.
COc1ccc(-c2cc(-c3cc(F)ccc3O)[nH]n2)cc1OC	?	0	27	.	100*
CC(=O)Nc1ccc(C=NNc2ccc([N+](=O)[O-])cn2)cc1	89*	.	14	.	46
CC1(Oc2ccc3ccccc3c2)CCN(Cc2cccn2-c2nccs2)C1 (configuration not stated)	-9	.	0	70*	.
CSc1ccc(/C=N/N2CCN(C)CC2)cc1	10	0	32*	-5	49
Cc1c(CCOC(=O)CC23CC4CC(CC(C4)C2)C3)sc[n+]1CC(=O)c1ccc(Br)cc1	2	3	.	61*	.
C[C@@H]1CCCCO[C@H](CN(C)C(=O)CCCN(C)C)[C@H](C)CN([C@@H](C)CO)C(=O)c2cc(NC(=O)c3ccncc3)ccc2O1	5	5[16.7 µM]	.	0[16.7 µM]	.
COc1ccc2oc(=O)cc(C)c2c1	.	-5	.	.	10
CCOC(=O)c1c(C)[nH]c(C(=O)COC(=O)C2CC2)c1C	?	-11	-23	.	86*
Nc1c(OS(=O)(=O)c2ccccc2)cccc1OS(=O)(=O)c1ccccc1	.	.	60*	-50	.
CN(Cc1ccsc1)C(=O)CCc1nnc(Cc2c[nH]c3ccccc23)o1	.	.	-1	5	-6
C[C@@H]1CN([C@@H](C)CO)C(=O)c2cc(C#CC3(O)CCCC3)cnc2O[C@@H]1CN(C)Cc1ccccn1	0	8[16.7 µM]	.	.	.
O=C(Nc1nc2ccccc2s1)c1ccc([N+](=O)[O-])o1	.	.	20	-51	-44
C[C@H](CO)N1C[C@H](C)[C@H](CN(C)C(=O)C2CCCCC2)Oc2cc(-c3ccccc3)ccc2S1(=O)=O	3	7[16.7 µM]	.	7[16.7 µM]	.
CCC(=O)Nc1ccc2c(c1)C(=O)N(C)[C@H]1CC[C@H](CC(=O)NC3CCCC3)O[C@H]1CO2	4	3[16.7 µM]	.	57*[16.7 µM]	.
C[C@H](CO)N1C[C@H](C)[C@H](CN(C)C(=O)Nc2ccc3c(c2)OCO3)Oc2ccc(NC(=O)Cc3ccccc3)cc2CC1=O	2	-5[16.7 µM]	.	3[16.7 µM]	.
C[C@@H]1CN([C@H](C)CO)C(=O)c2cc(NC(=O)Cc3ccccc3)ccc2O[C@H]1CN(C)Cc1ccc(Cl)c(Cl)c1	-1	0[16.7 µM]	.	.	.
COc1ccc(Nc2ccc([N+](=O)[O-])cn2)cc1	38	.	1	-42	.
Fc1cccc(Cn2ccc(-c3ccc4c(c3)OCO4)n2)c1	64*	25	.	-36	.
OC(c1cccc(F)c1)c1ncc(-c2ccc3ccccc3c2)[nH]1 (configuration not stated)	74*	5	1	-25	.
O=S(=O)(N[C@H]1CC[C@@H](CCn2cc(Cc3ccccc3)nn2)O[C@@H]1CO)c1ccccc1F	2	.	.	.	.
CCCCCCNS(=O)(=O)c1ccc(Cl)s1	-3	209*	1	-14	.
N#CC(C#N)=C1SC(=Nc2ccccc2)C(=Nc2ccccc2)N1c1ccccc1	.	.	56*	4	3
